According to PubChem BioAssay (NCI):
This is part of a sample that, as a whole, favours compounds with a hit. Of some 79,000 tested, about 15% had one in any assay. The source made the active and inactive calls. Cut-off read from the data, not from the text of the source: active = growth inhibition above about 70%; inactive = the rest.

How the values were obtained:
[1] = NCI Yeast Anticancer Drug Screen. Data for the mec2-1 strain (AID 157); conditions: S. cerevisiae mec2-1 strain, active compounds read high
Procedure, shortened: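 Using mec2-1 yeast: add compound, measure growth, express inhibition versus vehicle-treated cultures.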

[2] = NCI Yeast Anticancer Drug Screen. Data for the rad14 strain (AID 159);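 note: 0% = growth of vehicle-treated control cultures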; conditions: S. cerevisiae rad14 strain growth inhibition, active compounds read high
Procedure, shortened: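 Here, inhibition of yeast growth was measured after compound exposure, using a strain with a genetic defect in DNA damage repair and vehicle-treated cultures as the reference.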

[3] = NCI Yeast Anticancer Drug Screen. Data for the sgs1 mgt1 strain (AID 161);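 note: 0% = growth of cultures given vehicle only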; conditions: S. cerevisiae sgs1 mgt1 strain, active compounds read high
Procedure, shortened: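 Compounds are added to genetically altered yeast, and growth is compared with cultures given vehicle alone to give percent inhibition.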

[4] = NCI Yeast Anticancer Drug Screen. Data for the CLN2oe strain (AID 163);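 note: 0% = growth of vehicle-only control cultures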; conditions: S. cerevisiae CLN2oe strain, active compounds read high
Procedure, shortened: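 Whole-cell yeast growth assay. A strain engineered for altered cell-cycle control received compound, and inhibition relative to vehicle-treated cultures was recorded.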

[5] = NCI Yeast Anticancer Drug Screen. Data for the cln2 rad14 strain (AID 165);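 note: 0% = growth equal to vehicle treated cultures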; conditions: S. cerevisiae cln2 rad14 strain, active compounds read high
Procedure, shortened: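 Yeast strain cln2 rad14, bearing defects in cell cycle control and DNA repair, serves as the test system; values reflect growth inhibition compared with vehicle.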

[6] = NCI Yeast Anticancer Drug Screen. Data for the bub3 strain (AID 167); conditions: S. cerevisiae bub3 mutant strain, active compounds read high
Procedure, shortened: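 Whole-cell yeast assay. The mutant strain was incubated with compounds, and growth inhibition was determined by comparison with vehicle-treated cells.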

[7] = NCI Yeast Anticancer Drug Screen. Data for the sgs1 strain (AID 173);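 note: 0% = growth of vehicle-only control cultures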; conditions: S. cerevisiae sgs1 mutant, active compounds read high
Procedure, shortened: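 A genetically defined yeast mutant is incubated with the test compound, and its growth is compared to that of the same strain given vehicle.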

[8] = NCI Yeast Anticancer Drug Screen. Data for the mlh1 rad18 strain (AID 175); conditions: S. cerevisiae mlh1 rad18 strain growth inhibition, active compounds read high
Procedure, shortened: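 Steps: expose repair-defective yeast to compound; measure growth; express inhibition against vehicle-treated controls.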

[9] = NCI Yeast Anticancer Drug Screen. Data for the rad52 strain (AID 147);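 note: 0% = growth of vehicle-treated control cultures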; conditions: S. cerevisiae rad52 mutant growth inhibition, active compounds read high
Procedure, shortened: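 Here a repair-compromised yeast strain receives each compound; its growth is then quantified and normalised to vehicle-only controls.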

[10] = NCI Yeast Anticancer Drug Screen. Data for the wt1 strain (AID 149);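 note: 0% = growth of vehicle-treated wt1 cultures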; conditions: S. cerevisiae wt1 strain (SPY 50644) growth inhibition, active compounds read high
Procedure, shortened: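 Measured: growth of wt1 yeast under compound versus vehicle treatment, reported as inhibition.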

[11] = NCI Yeast Anticancer Drug Screen. Data for the rad50EPP+ strain (AID 151);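 note: 0% = growth of vehicle-treated control cultures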; conditions: S. cerevisiae rad50 mutant strain, active compounds read high
Procedure, shortened: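 Read-out is yeast growth inhibition relative to vehicle; cells used were the rad50EPP+ strain.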

[12] = NCI Yeast Anticancer Drug Screen. Data for the mgt1 strain (AID 153); conditions: S. cerevisiae mgt1 mutant growth inhibition, active compounds read high
Procedure, shortened: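 Measured: inhibition of mgt1 yeast growth by compound, normalized to vehicle-treated cultures.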

[13] = NCI Yeast Anticancer Drug Screen. Data for the rad50 strain (AID 155);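 note: 0% = growth of vehicle-only cultures of the same strain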; conditions: S. cerevisiae rad50 strain growth inhibition, active compounds read high
Procedure, shortened: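 Growth of the mutant yeast was measured after compound exposure and referenced to vehicle-treated cultures.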

[14] = NCI Yeast Anticancer Drug Screen. Data for the mlh1 strain (AID 171);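 note: 0% = growth of vehicle-treated control cultures of the same strain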; conditions: S. cerevisiae mlh1 strain growth inhibition, active compounds read high
Procedure, shortened: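 A yeast strain with a defined genetic lesion serves as the test organism. Cultures receive compound or vehicle, and growth is measured.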

[15] = NCI Yeast Anticancer Drug Screen. Data for the wt2 strain (AID 169);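 note: 0% = growth of vehicle-treated yeast cultures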; conditions: S. cerevisiae wt2 strain growth inhibition, active compounds read high
Procedure, shortened: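 Treated yeast vs. vehicle-treated yeast: growth inhibition determined.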

[16] = NCI Yeast Anticancer Drug Screen. Data for the rad18 strain (AID 177); conditions: S. cerevisiae rad18 mutant growth inhibition, active compounds read high
Procedure, shortened: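 Measured value is growth inhibition of a yeast strain bearing a DNA repair alteration, referenced to vehicle-treated cells.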

[17] = at 5.0 µM (retest, dose inferred, filed as 0.5)
[18] = at 50.0 µM (retest, dose inferred, filed as 5.0)

Measured: growth inhibition

Cc1ccc2c(c1)C1(C)c3cc(C)ccc3SP1S2 (centres undefined)
active: [5]; [18] 71% | [8]; [18] 74%
inactive: [1]; [17] -12% | [1]; at 11.0 µM 18% | [1]; at 33.0 µM 30% | [1]; [18] 17% | [1]; at 50.0 µM 40.1% | [1]; at 100.0 µM 30% | [2]; at 1.2 µM 0% | [2]; at 3.7 µM -10% | [2]; at 11.0 µM -23% | [2]; at 33.0 µM 15% | [2]; at 100.0 µM 29% | [3]; [17] 6% | [3]; [18] 54% | [3]; at 50.0 µM 63% | [4]; at 1.2 µM 15% | [4]; at 3.7 µM -13% | [4]; at 11.0 µM -14% | [4]; at 33.0 µM 25% | [4]; at 100.0 µM 4% | [5]; [17] 28% | [5]; at 50.0 µM 52.9% | [6]; at 1.2 µM 23% | [6]; at 3.7 µM 18% | [6]; [17] -3% | [6]; at 11.0 µM 20% | [6]; at 33.0 µM 22% | [6]; [18] 59% | [6]; at 50.0 µM 42.8% | [6]; at 100.0 µM 42% | [7]; at 1.2 µM 6% | [7]; at 3.7 µM 4% | [7]; at 11.0 µM 18% | [7]; at 33.0 µM 46% | [7]; at 100.0 µM 51% | [8]; [17] 4% | [8]; at 50.0 µM 46.9%

Oc1ccc(Cl)cc1Cc1ccccc1
inactive: [9]; at 1.2 µM -21% | [9]; at 3.7 µM 4% | [10]; at 1.2 µM -41% | [10]; at 3.7 µM -11% | [10]; at 11.0 µM 60% | [11]; at 1.2 µM -52% | [11]; at 3.7 µM -15% | [11]; at 11.0 µM 28% | [12]; at 1.2 µM 11% | [12]; at 3.7 µM -2% | [13]; at 1.2 µM -46% | [13]; at 3.7 µM -43% | [13]; [17] 58% | [13]; at 11.0 µM 54% | [1]; at 1.2 µM -40% | [1]; at 3.7 µM 5% | [1]; [17] 54% | [2]; at 1.2 µM -23% | [2]; at 3.7 µM -23% | [2]; at 11.0 µM 54% | [3]; [17] -5% | [3]; [18] 44% | [4]; at 1.2 µM -11% | [4]; at 3.7 µM -30% | [5]; [17] 41% | [6]; at 1.2 µM -52% | [6]; at 3.7 µM -18% | [6]; [17] 36% | [14]; at 1.2 µM 12% | [14]; at 3.7 µM -9% | [14]; at 11.0 µM 69% | [7]; at 1.2 µM -23% | [7]; at 3.7 µM -17% | [7]; at 11.0 µM 66% | [8]; [17] 29%
active: [9]; at 11.0 µM 70% | [9]; at 33.0 µM 98% | [9]; at 100.0 µM 98% | [10]; at 33.0 µM 99% | [10]; at 100.0 µM 99% | [11]; at 33.0 µM 95% | [11]; at 100.0 µM 97% | [12]; at 11.0 µM 85% | [12]; at 33.0 µM 98% | [12]; at 100.0 µM 99% | [13]; at 33.0 µM 98% | [13]; [18] 86% | [13]; at 50.0 µM 92% | [13]; at 100.0 µM 98% | [1]; at 11.0 µM 77% | [1]; at 33.0 µM 84% | [1]; [18] 83% | [1]; at 50.0 µM 93.7% | [1]; at 100.0 µM 99% | [2]; at 33.0 µM 99% | [2]; at 100.0 µM 99% | [3]; at 50.0 µM 94.4% | [4]; at 11.0 µM 71% | [4]; at 33.0 µM 99% | [4]; at 100.0 µM 99% | [5]; [18] 99% | [5]; at 50.0 µM 92.9% | [6]; at 11.0 µM 70% | [6]; at 33.0 µM 100% | [6]; [18] 99% | [6]; at 50.0 µM 92.5% | [6]; at 100.0 µM 100% | [14]; at 33.0 µM 99% | [14]; at 100.0 µM 99% | [7]; at 33.0 µM 98% | [7]; at 100.0 µM 99% | [8]; [18] 70% | [8]; at 50.0 µM 93%

OC1CCCC2CCC[N-]C12.OC1CCCC2CCC[N-]C12.[O]=[V][OH] (centres undefined)
active: [9]; at 3.7 µM 98% | [9]; at 11.0 µM 98% | [9]; at 33.0 µM 97% | [9]; at 100.0 µM 97% | [10]; at 11.0 µM 85% | [10]; at 33.0 µM 93% | [10]; at 100.0 µM 96% | [11]; at 3.7 µM 96% | [11]; at 11.0 µM 96% | [11]; at 33.0 µM 95% | [11]; at 100.0 µM 95% | [12]; at 3.7 µM 88% | [12]; at 11.0 µM 98% | [12]; at 33.0 µM 97% | [12]; at 100.0 µM 97% | [13]; at 3.7 µM 95% | [13]; [17] 99% | [13]; at 11.0 µM 95% | [13]; at 33.0 µM 95% | [13]; [18] 97% | [13]; at 50.0 µM 86.8% | [13]; at 100.0 µM 95% | [1]; at 3.7 µM 86% | [1]; [17] 99% | [1]; at 11.0 µM 98% | [1]; at 33.0 µM 98% | [1]; at 50.0 µM 90.1% | [1]; at 100.0 µM 96% | [2]; at 3.7 µM 89% | [2]; at 11.0 µM 98% | [2]; at 33.0 µM 97% | [2]; at 100.0 µM 97% | [3]; [18] 98% | [3]; at 50.0 µM 91.5% | [4]; at 3.7 µM 78% | [4]; at 11.0 µM 93% | [4]; at 33.0 µM 95% | [4]; at 100.0 µM 96% | [5]; [18] 97% | [5]; at 50.0 µM 79.8% | [6]; at 3.7 µM 89% | [6]; [17] 99% | [6]; at 11.0 µM 98% | [6]; at 33.0 µM 98% | [6]; [18] 95% | [6]; at 50.0 µM 90.8% | [6]; at 100.0 µM 97% | [15]; at 11.0 µM 92% | [15]; at 33.0 µM 93% | [15]; at 100.0 µM 96% | [8]; [17] 99% | [8]; at 50.0 µM 86.8% | [16]; at 3.7 µM 95% | [16]; at 11.0 µM 96% | [16]; at 33.0 µM 96% | [16]; at 100.0 µM 96%
inactive: [9]; at 1.2 µM 54% | [10]; at 1.2 µM -4% | [10]; at 3.7 µM 67% | [11]; at 1.2 µM 47% | [12]; at 1.2 µM 24% | [13]; at 1.2 µM 47% | [1]; at 1.2 µM 3% | [1]; [18] 66% | [2]; at 1.2 µM 8% | [3]; [17] 19% | [4]; at 1.2 µM -12% | [5]; [17] 46% | [6]; at 1.2 µM 10% | [15]; at 1.2 µM -17% | [15]; at 3.7 µM 68% | [8]; [18] 64% | [16]; at 1.2 µM 46%
